Hits are enriched below; roughly 4.8% of the tested compounds scored in any of these assays.
PfHsp90 set2: growth inhibition of PfHsp90-expressing yeast, primary screen, antimalarial PfHsp90 inhibitor project, S. cerevisiae, BacTiter-Glo luminescence, single point, set 2; BacTiter-Glo ATP, 48 h; yeast lacking PDR1 and PDR3 efflux regulators; inhibition, % at 9.4 µM; 310,000 tested, 0.32% active;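 active = every replicate shows inhibition above about 80%, whatever the replicate mean, limit read from the data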
NALP1 inh: NALP1 inflammasome inhibitors in reconstituted yeast, colorimetric, S. cerevisiae, triplicate retest. S. cerevisiae NALP1/ASC/caspase-1 growth, X-gal OD620, 72 h. inhibition, % at 10 µM. 280,000 tested, 0.61% active. AID 2071, 2009; in the data active = inhibition mostly above about 24%, no sharp cut-off; inactive = mostly below about 32%
SKKanGAS inh: S. pyogenes SKKanGAS growth inhibitors in kanamycin, primary screen, streptokinase expression inhibitor project, SKKanGAS strain, BacTiter-Glo luminescence; 6 h; inhibition, % at 7.5 µM; 300,000 tested, 1.3% active; AID 1662, 2009;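 active = mean replicate score, as percent of positive control median, at least 50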;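 also: strain carries kanamycin resistance gene driven by streptokinase promoter and grows in 40 µg/ml kanamycin; loss of luminescence reflects streptokinase promoter inhibition or plain growth inhibition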
tim23-1 inh: growth inhibitors of tim23-1 mutant yeast, primary screen, luminescence, uHTS. S. cerevisiae tim23-1 growth, BacTiter-Glo luminescence, 24 h. inhibition, % at 20 µM. 330,000 tested, 1.3% active;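 active = growth inhibition of the mutant yeast at or above 50%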;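 also: temperature-sensitive mutant grown at 25 °C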
TIM10 inh: growth inhibitors of isogenic TIM10 control yeast, primary screen, counter-screen for tim10-1 yeast inhibitor project, luminescence, uHTS; S. cerevisiae TIM10 strain growth, BacTiter-Glo luminescence, 24 h; inhibition, % at 10 µM; 330,000 tested, 1.4% active; AID 463195, 2010;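 active = inhibition of 40% or more at the single tested concentration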;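 also: wild-type TIM10 isogenic control strain grown at permissive 25 °C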
tim10-1 inh: growth inhibitors of tim10-1 mutant yeast, primary screen, luminescence, uHTS | S. cerevisiae tim10-1 ts strain growth, BacTiter-Glo, 24 h | inhibition, % at 20 µM | 330,000 tested, 2.2% active | AID 463190, 2010;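 active = inhibition of at least 40%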;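 also: mutant grown at 25 °C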
tim10-1 conf: growth inhibitors of tim10-1 mutant yeast, confirmation, single concentration, luminescence, S. cerevisiae. shares compounds with tim10-1 inh. 7,400 tested, 56% active. AID 463213, 2010. S. cerevisiae tim10-1 ts strain growth, BacTiter-Glo, 24 h. inhibition, % at 20 µM;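 active = inhibition of yeast growth at or above a set limit in either of two repeat tests at 20 µM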;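 also: tim10-1 mutant grown at permissive 25 °C to find synthetic lethal compounds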
A number is an active result; - = inactive; . = no result shown.

SMILES	PfHsp90 set2	NALP1 inh	SKKanGAS inh	tim23-1 inh	TIM10 inh	tim10-1 inh	tim10-1 conf
CCN(CC(=O)NCc1cccs1)C(=O)c1cc(S(=O)(=O)N2CCCCC2)ccc1Cl	-	.	-	-	-	-	.
CCN(CC)c1ccc(/C=N/NC(=O)c2cccc(S(=O)(=O)N3CCOCC3)c2)c(O)c1	-	-	-	-	-	-	.
O=C(NCc1ccccc1)C(Cc1ccccc1)N1C(=O)C2C3CCC(C3)C2C1=O (stereo not given)	.	-	-	-	-	40.4	-
O=c1ccc(-c2ccc(S(=O)(=O)N3CCN(c4cccc(Cl)c4)CC3)o2)n[nH]1	-	-	-	-	-	-	.
Cc1cccc(N2CCN(C(=O)C3CCN(c4ncnc5c4nc4n5CCCCC4)CC3)CC2)c1C	-	-	-	-	-	56	-
COc1ccc(N2C(=O)CC(N3CCCCC3)C2=O)cc1 (stereo not given)	-	-	-	-	-	-	.
COc1cccc(CNc2nc3nc(C)c(Cl)c(C)n3n2)c1	-	-	-	-	-	48	29
Cc1cc(C)nc(NN=C(c2ccccc2)c2ccccc2)n1	-	-	-	-	-	47	-
O=C(Cc1ccc2c(c1)OCCO2)Nc1cc(C(F)(F)F)ccc1N1CCOCC1	-	.	.	-	-	41	-
CCCC(=O)NC(c1ccco1)c1cc(Cl)c2cccnc2c1O (stereo not given)	104.7	-	71.2	-	-	50.2	-
COCC(C)n1c(C)cc(C(=O)Cn2c(=O)oc3ccccc32)c1C (stereo not given)	-	-	-	-	-	-	.
CC1CCC/C(=C\c2ccc(O)cc2)C1=O (stereo not given)	-	.	-	-	-	-	.
O=C(NCC(c1ccco1)N1CCN(c2ccccc2F)CC1)OCc1ccccc1 (stereo not given)	-	-	-	-	-	-	.
Cc1cc(OCC(=O)NNC(=O)c2ccncc2)cc(C)c1Cl	-	-	.	-	-	-	.
CC(O)/C=C/c1ccc2ccccc2n1 (stereo not given)	-	-	-	-	-	48.7	35.4
CC(Sc1nccn1C)C(=O)c1c(N)n(C)c(=O)n(C)c1=O (stereo not given)	-	.	-	-	-	-	.
COc1ccc(/C=C2\CCCC3C2=NC(=S)NC3c2ccc(OC)cc2)cc1 (stereo not given)	-	-	-	-	-	46	-
O=C(Nc1nc(-c2cccs2)cs1)c1ccc(S(=O)(=O)N2CCCCC2)cc1	-	.	-	-	-	-	.
CC(SC(C)C(=O)NN=Cc1cccc(Cl)c1)C(=O)NN=Cc1cccc(Cl)c1 (stereo not given)	-	.	.	.	.	.	.
COc1ccc(-n2c(C)nc3c(cnn3-c3ccc(Cl)cc3)c2=O)cc1	-	-	-	-	-	41	-
CC1CN(C(=O)Nc2ccc3snnc3c2)c2ccccc21 (stereo not given)	-	-	-	-	-	48	-
O=C(c1ccco1)N1CCN(c2ncnc3scc(-c4cccs4)c23)CC1	-	-	-	-	-	45.6	-
CCN(CC)CCCN(C(=O)c1ccco1)c1nc(-c2ccc(C)cc2)cs1	-	-	-	-	-	-	.
COC(=O)C(CC(=O)c1ccc(Br)cc1)n1ccnc1 (stereo not given)	.	-	-	-	-	72	44
CCC(=O)Nc1ccc(C(=O)OCc2ccccc2)cc1	.	-	-	-	-	40.9	36.5
SMILES	PfHsp90 set2	NALP1 inh	SKKanGAS inh	tim23-1 inh	TIM10 inh	tim10-1 inh	tim10-1 conf
CCN1C(=O)S/C(=C/c2ccsc2)C1=O	-	-	-	-	-	-	.
Cc1cc(=O)oc(C)c1C(=O)NCCCN1CCN(c2ccc(F)cc2)CC1	.	-	-	-	-	-	.
Cn1cccc1Cc1nnc(SCC(=O)Nc2ccc(F)cc2)n1CCc1ccccc1	-	-	-	-	-	41.9	-
CCc1nc(C)cn1S(=O)(=O)c1cc(Br)c(C)cc1OC	-	.	-	-	-	44	-
CCOc1ccc(C(=O)CN2CCN(S(=O)(=O)c3ccc(OC)cc3)CC2)cc1	-	-	-	-	-	42.5	42.0
COC(=O)CS(=O)(=O)c1nnc([C@H](Cc2ccccc2)NC(=O)OC(C)(C)C)o1	-	-	-	-	-	44	38

Compound activity (PubChem)
